Measurements reported in PubChem BioAssay AID1619 (SRMLSC, 2009).
Among all 220,000 compounds or so, about 830 (0.38%) were called active.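 The calls were made as follows: active = compound inhibiting the enzyme by more than half at any dose during confirmatory dose-response retesting; inconclusive = strong single-dose inhibitors picked by rank but not retested; inactive = the rest.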 Not all results are given here. Potency and affinity values are given separately.

Molecular target: Leucine aminopeptidase (Plasmodium falciparum (isolate 3D7)) (UniProt Q8IL11)
Assay: P. falciparum M17LAP inhibitors, primary screen, biochemical, fluorogenic H-Leu-NHMec substrate, 1536-well (AID 1619);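 also: plate controls were full reaction with DMSO carrier for no effect and no enzyme background for full effect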
Conditions: recombinant M17LAP, H-Leu-NHMec fluorogenic kinetic assay; at 30 µM; active compounds read high

Leucine aminopeptidase (Plasmodium falciparum (isolate 3D7)), sequence (Q8IL11 whole entry, looked up): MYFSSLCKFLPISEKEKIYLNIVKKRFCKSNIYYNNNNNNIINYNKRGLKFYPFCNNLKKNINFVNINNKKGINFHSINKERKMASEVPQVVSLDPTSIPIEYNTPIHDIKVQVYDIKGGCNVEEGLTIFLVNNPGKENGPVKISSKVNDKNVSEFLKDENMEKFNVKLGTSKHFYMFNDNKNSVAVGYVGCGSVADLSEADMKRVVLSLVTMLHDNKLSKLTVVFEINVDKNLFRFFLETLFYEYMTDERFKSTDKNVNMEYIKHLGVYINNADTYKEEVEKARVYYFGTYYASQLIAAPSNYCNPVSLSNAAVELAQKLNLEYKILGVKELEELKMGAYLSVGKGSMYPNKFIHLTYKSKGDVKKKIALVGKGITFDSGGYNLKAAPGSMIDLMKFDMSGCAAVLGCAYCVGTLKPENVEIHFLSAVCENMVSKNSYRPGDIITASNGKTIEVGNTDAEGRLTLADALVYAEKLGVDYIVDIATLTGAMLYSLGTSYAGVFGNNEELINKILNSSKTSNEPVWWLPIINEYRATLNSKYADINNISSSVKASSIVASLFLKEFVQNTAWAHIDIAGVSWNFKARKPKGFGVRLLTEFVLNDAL

inhibition, inactive:
Cc1nc2ccccc2c2c1C(=O)N(C1CCCCCCC1)C2=O -2.77%
CN1C(=O)CSc2ccc(NC(=O)N3CCN(c4ccccc4)CC3)cc21 -3.56%
CC1CN(C(=O)c2ccc(N3CCCCC3)c([N+](=O)[O-])c2)CC(C)O1 (centres undefined) 8.04%
Cc1noc(NS(=O)(=O)c2ccc(NC(=O)c3cnc4n(c3=O)CCS4)cc2)c1C 36%
CCOc1cc(/C=N/NC(=S)Nc2ccccc2C(F)(F)F)ccc1OCC(=O)N1CCOCC1 0.32%
Cc1cc(-c2nc(-c3ccc(C(C)(C)C)cc3)no2)no1 2.57%
COCCCNC(=O)c1ccc(C2SCC(=O)N2Cc2ccco2)cc1 (centres undefined) 9.82%
COc1cc(SC)ccc1C(=O)NCc1ccc(C)cc1 -9.45%
CCc1nnc(NS(=O)(=O)c2ccc(N3C(=O)c4ccccc4C3=O)cc2)s1 19.2%
CCc1nnc(NS(=O)(=O)c2ccc(N=CC3=C(O)CC(C)(C)CC3=O)cc2)s1 37.1%
COc1cccc(/C=C2/NC(=O)NC2=O)c1OCC(=O)Nc1ccccc1 1.46%
Cc1ccnc2nc(C(=O)OCCOc3ccc(F)cc3)nn12 -4.95%
Cc1ccc(OCC(=O)Nc2cccc(O)c2)cc1C 17.6%
Cc1ccc(OCC(=O)Nc2cc(C(=O)O)cc(C(=O)O)c2)cc1C -17.5%
Cc1cc(C)c(C#N)c(SCCS(=O)(=O)Cc2ccccc2)n1 -2.33%
N#Cc1cc2c(nc1SCC(O)CS(=O)(=O)Cc1ccccc1)CCCC2 (centres undefined) 22.9%
COC(=O)N/N=C/c1cccc(OCCSc2ccc(Cl)cc2)c1 11.2%
C/C(=N\NC(=O)Cc1c[nH]c2ccccc12)c1ccc2ccccc2c1 -0.21%
C/C(=N\NC(=O)Cc1ccc(F)cc1)c1ccc(O)cc1 6.85%
C/C(=N\NC(=O)COc1ccccc1)c1ccc(O)cc1 16.8%
C/C(=N\NC(=O)Cc1cccn1C)c1ccc2ccccc2c1 32.5%
COc1cc(/C(C)=N/NC(=O)CSc2nc3ccccc3[nH]2)ccc1O 8.45%
COc1cc(/C(C)=N/NC(=O)CSc2nnc(C)s2)ccc1O -1.63%
CN(C)c1ccc(NC(=S)N2CCN(c3ncc(C(F)(F)F)cc3Cl)CC2)cc1 -0.82%
COc1ccccc1N1CCN(CC(=O)Nc2ccc(-n3cnnn3)cc2)CC1 -1.4%
O=c1cc(N2CCOCC2)[nH]c(=O)n1C1CCCCC1 8.33%
CC(C)c1nc(-c2c(N)n(C)c(=O)n(C)c2=O)sc1C(=O)C(C)(C)C -3.01%
O=C(c1cc(-c2ccc3c(c2)OCO3)on1)N1CCOCC1 -10.2%
Cc1ccc(NC(=O)Nc2ccc(F)cc2)nc1 3.7%
CCC(=O)N1CCN(c2ccc(NC(=O)c3ccc([N+](=O)[O-])o3)cc2Cl)CC1 3.55%
CCOC(=O)N1CCN(C(=O)Nc2cccc3ccccc23)CC1 23.7%
Fc1cccc(CSc2ccc3nnc(-c4cccnc4)n3n2)c1 21.3%
COc1ccccc1NC(=S)NC(=O)c1ccc(-c2ccc(Cl)cc2)o1 4.34%
O=C(NC(=S)Nc1ccccc1O)c1ccc(-c2ccc(Cl)cc2)o1 1.04%
Cc1ccc(OCC(=O)Nc2ccc(N(C)C)cc2)cc1 -2.19%
COc1ccc(-n2c(C(C)n3nc(C)c([N+](=O)[O-])c3C)n[nH]c2=S)cc1 (centres undefined) 31.2%
Cc1cccc(-c2n[nH]c(=S)n2-c2ccccc2)c1[N+](=O)[O-] 0.12%
Cc1ccc(NC(=S)NC(C)(C)C)c([N+](=O)[O-])c1 -4.98%
CC1=C(C)CC(C(=O)NCc2ccc3c(c2)OCO3)C(C(=O)O)C1 (centres undefined) 45.8%
COc1ccc(CNC(=O)C2CCNCC2)cc1 -2.52%
O=C(O)C1CCCCC1C(=O)NCCc1ccccc1 (centres undefined) 32.3%
O=C(O)[C@H]1CCCC[C@H]1C(=O)NCCc1ccccc1 36.3%
CCC(c1nnnn1Cc1cccs1)N1CCN(C(=O)c2ccco2)CC1 (centres undefined) 16.8%
COc1ccc(CC(=O)O/N=C(\N)c2ccncc2)cc1 -0.41%
COc1ccc(-n2nc(C(=O)N3CCN(Cc4ccc5c(c4)OCO5)CC3)c3ccccc3c2=O)cc1 6.93%
Cc1nc(Nc2ccc(S(=O)(=O)N3CCCCC3C)cc2)c2nnn(Cc3ccccc3)c2n1 (centres undefined) 9.37%
COc1ccc(NC(=O)c2ccc(NCCN3C(=O)CCC3=O)c([N+](=O)[O-])c2)cc1 4.32%
COC(=O)c1ccccc1NC(=O)CSc1nc(O)c(-c2ccccc2)c(=O)[nH]1 5.3%
CSCC[C@@H](C(=O)O)N1Cc2ccccc2C1=O 5.39%
O=C(O)C(Cc1ccccc1)N1Cc2ccccc2C1=O (centres undefined) -1.49%
CCN(Cc1ccccc1)C(=O)Cn1c(=O)n(CC(=O)NCc2ccco2)c(=O)c2sccc21 -1.64%
CCN(C(=O)CSc1nnc2ccccn12)c1c(N)n(Cc2ccccc2)c(=O)[nH]c1=O 12.8%
N#C/C(=C\c1ccc(Cl)cc1)c1nc2ccccc2o1 8.5%
COc1ccc(/C=C(\CC(=O)O)c2nc3ccccc3o2)cc1 48.7%
COc1ccc(/C=C/C(=O)NCCC(=O)N2CCCN(C)CC2)cc1 0.13%
Fc1ccccc1Nc1nc(-c2ccncc2)nc2ccccc12 0.48%
Cc1cc(C(=O)NC(Cc2ccccc2)C(=O)O)c(C)o1 (centres undefined) -7.27%
CSCCC(NC(=O)c1cc(C(C)(C)C)oc1C)C(=O)O (centres undefined) 20.9%
O=C(C[n+]1ccc(/C=N/O)cc1)N(Cc1ccccc1)Cc1ccccc1 4.35%
COCCNC(=O)C(C)OC(=O)c1cc2sccc2n1C (centres undefined) 3.75%
Cn1cnnc1Sc1nc2ccccc2nc1NS(=O)(=O)c1ccccc1 53.8%
CC(=O)Nc1ccc(S(=O)(=O)Nc2nc3ccccc3nc2Sc2nncn2C)cc1 -11.7%
Cc1[nH]n(-c2cccc3ccccc23)c(=O)c1/C=N/NC(=O)c1cccc([N+](=O)[O-])c1 11.1%
CCSc1nnc(NC(=O)C2CC2c2ccccc2)s1 (centres undefined) 15%
CCSc1nnc(NC(=O)C2CCCCC2)s1 1.5%
CCSc1nnc(NC(=O)NC2CCCCC2)s1 -14.6%
CCSc1nnc(NC(=O)C2CCCCC2C(=O)O)s1 (centres undefined) 48.8%
CCOC(=O)c1cc(NC(=O)N(CC)C2CCCCC2)c(C)nc1C 1.12%
Cc1cc(C)cc(NC(=O)CSc2nc3c(c(=O)[nH]2)CN(Cc2ccc(F)cc2)CC3)c1 13.5%
Cc1ccc(NC(=O)CSc2nc3c(c(=O)[nH]2)CN(Cc2ccc(F)cc2)CC3)cc1C -0.17%
CSc1nc(=O)n(-c2ccccc2)c(C)c1C(C)=O 2.84%
COc1cccc(NC(=S)N(CCCN2CCCC(C)C2)Cc2cccs2)c1 (centres undefined) -0.27%
CCOC(=O)c1c(-c2ccccc2)oc2ccc(O)c(CN(C)C)c12 -6.67%
CCOC(=O)Nc1c2ccccc2nc2ccccc12 -87.5%
COc1ccc(CCNC(=O)C2CC(=O)N(CCc3ccc(C)cc3)C2)cc1OC (centres undefined) 5.63%
CCCn1c(SCC(=O)NC2CCCc3ccccc32)n[nH]c1=O (centres undefined) -0.96%
C=CCn1c(N)c(C(=O)N2CCN(C)CC2)sc1=S 14%
O=C(O)c1cccc(S(=O)(=O)Nc2ccc(O)c(Sc3nc4ccccc4s3)c2)c1 42.9%
O=C(O)c1ccc(S(=O)(=O)Nc2ccc(O)c(Sc3nc4ccccc4s3)c2)cc1 40.7%
COc1cccc(Nc2ccc(Nc3cccc(OC)c3)nn2)c1 -1.13%
CCOc1ccc(Nc2nc3ccccc3c(=O)s2)cc1 4.25%
COc1cccc(Nc2nc3ccc(OC)cc3s2)c1 14.2%
CCOc1ccc(NC(=O)Nc2nnc(CC)s2)cc1 9.94%
O=C(CSc1ccc(Cl)cc1)N1CCC(c2nc3ccccc3s2)CC1 1%
CCn1c(SCC(=O)N(C)c2c(N)n(Cc3ccccc3)c(=O)[nH]c2=O)nc2ccccc21 -11.8%
Cc1c(C(=O)NCc2ccccc2)c(-c2ccccc2)nn1-c1ccccc1 6.71%
O=C(COc1ccccc1Cl)N1CCN(c2ncccn2)CC1 5.76%
O=C(O)CSc1nc(C(F)(F)F)cc(=O)n1-c1ccccc1 -6.87%
COCCCNC(=O)c1ccc(Cn2c(=O)c3ccccc3n(CC(=O)NCc3ccco3)c2=O)cc1 -3.96%
CCN(CC)c1ccc(NC(=O)CSc2nc3ccccc3c(=O)n2-c2cc(S(=O)(=O)N(C)C)ccc2C)cc1 -13%
Clc1ccccc1Nc1ncnc2c1nnn2Cc1ccccc1 5.79%
CC(=O)Oc1ccc(C(=O)[C@H]2[C@H]3C(=O)N(c4ccc(C)cc4)C(=O)[C@H]3[C@@H]3C=CC=NN32)cc1 14.6%
c1ccc(CNc2ncnc3nc[nH]c23)cc1 45.1%
COc1ccccc1CNc1ncnc2nc[nH]c12 6.16%
